This is a sample that favours compounds with a hit; in the whole collection about 2.5% have one here.
UHRF1 binding = human UHRF1 methylated DNA binding inhibitors | actives 0.75% (n = 370,000) | AID 687016 | UHRF1 binding to methylated oligo, TR-FRET | inhibition, % at 4.4 µM; in the data active = inhibition above about 21%;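 note: UHRF1 SRA domain binding a hemimethylated CpG hairpin DNA probe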
Target sequence (Q96T88 whole entry, looked up, the tested form may be a part): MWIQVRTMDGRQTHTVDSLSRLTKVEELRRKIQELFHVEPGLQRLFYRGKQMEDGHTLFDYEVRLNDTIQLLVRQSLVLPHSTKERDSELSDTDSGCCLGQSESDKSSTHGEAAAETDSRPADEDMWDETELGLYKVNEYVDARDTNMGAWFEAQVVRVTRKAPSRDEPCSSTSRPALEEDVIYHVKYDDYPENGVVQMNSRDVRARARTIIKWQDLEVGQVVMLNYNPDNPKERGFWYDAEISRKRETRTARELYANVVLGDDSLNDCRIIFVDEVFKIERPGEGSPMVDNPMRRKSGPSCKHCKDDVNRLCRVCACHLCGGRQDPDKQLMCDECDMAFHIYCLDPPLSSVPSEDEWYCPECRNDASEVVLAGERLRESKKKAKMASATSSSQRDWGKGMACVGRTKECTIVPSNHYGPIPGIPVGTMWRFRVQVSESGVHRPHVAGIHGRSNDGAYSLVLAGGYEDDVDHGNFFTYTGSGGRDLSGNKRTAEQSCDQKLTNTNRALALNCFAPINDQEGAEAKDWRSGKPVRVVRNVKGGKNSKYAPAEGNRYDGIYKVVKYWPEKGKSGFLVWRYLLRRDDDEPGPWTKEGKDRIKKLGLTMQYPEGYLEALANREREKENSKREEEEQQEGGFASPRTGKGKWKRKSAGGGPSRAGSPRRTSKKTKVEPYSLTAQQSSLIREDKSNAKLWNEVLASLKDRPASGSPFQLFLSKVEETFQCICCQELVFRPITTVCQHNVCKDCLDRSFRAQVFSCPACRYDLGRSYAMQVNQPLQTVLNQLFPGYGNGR
LEDGF integ inh = blocks HIV-1 LEDGF/p75-dependent DNA integration. TR-FRET IN-LEDGF/p75 DNA integration, Eu/Cy5. inhibition, % at 3.7 µM. actives 0.64% (n = 370,000). AID 743269;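 active = inhibition above the screen-wide mean plus 3 SD, cut at about 13% in these data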;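 note: signal is the Cy5 over europium emission ratio at 671 and 618 nm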
MBD2 inh = MBD2-methylated oligo binding inhibition | TR-FRET, MBD2 binding to methylated oligonucleotide | AID 686964 | Q9UBB5 | inhibition, % at 4.4 µM | actives 0.31% (n = 370,000); in the data active = inhibition above about 13%
PRMT1 inh = PRMT1 (human) inhibition, primary screen; AID 652257; recombinant PRMT1, activity-based probe fluorescence polarization; inhibition, % at 2.79 µM; Q99873; actives 1.3% (n = 370,000);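 active = inhibition above about 21% made by adding two undisclosed values, limit read from the data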
PRMT1 inh conf = PRMT1 (human) inhibition, FP confirmation; shares compounds with PRMT1 inh; recombinant His-PRMT1, activity-based probe fluorescence polarization; inhibition, % at 2.79 µM; actives 42% (n = 3,300);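 active = mean inhibition across replicates above the hit cutoff derived for the earlier primary screen, cut at about 22% in these data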
Large screens that a line does not name were inactive (follow-up assays come after a bar, where shown).

O=C(NCC1CC1)C1(S(=O)(=O)c2ccccc2)CC=CC1	none
Brc1ccc(C2NCCS2)cc1 (stereo not given)	PRMT1 inh 31.8 | PRMT1 inh conf inactive
CCOc1cc(C2C(C#N)=C(N)OC(C)=C2C(C)=O)cc(Br)c1O (stereo not given)	PRMT1 inh 26.0 | PRMT1 inh conf 28.3
CSS(=O)(=O)c1cccc2cccnc12	PRMT1 inh 91.5 | PRMT1 inh conf 96.4
COc1ccc(-c2csc(C(O)c3ccc(F)cc3)n2)cc1OC (stereo not given)	none
N#CCCCN1C(=O)C(O)(CC(=O)c2ccc3c(c2)OCCO3)c2ccccc21 (stereo not given)	none
COc1ccc(NS(=O)(=O)c2ccc(N3CCCC3)c(NC(=S)Nc3ccc(SC(F)F)cc3)c2)cc1	PRMT1 inh 29.1 | PRMT1 inh conf inactive
O=C(NCc1ccccc1)C1CCCN(c2cnccn2)C1 (stereo not given)	none
Cc1ccc(C(=O)NCC(=O)NCC(=O)OCC(=O)c2ccc([N+](=O)[O-])cc2)cc1	PRMT1 inh 62.6 | PRMT1 inh conf 43.5
CCCCC(=O)Nc1cccc(C(C)O)c1 (stereo not given)	none
CSc1cnn(Cc2ccccc2)c(=O)c1SCc1ccccc1	PRMT1 inh 74 | PRMT1 inh conf inactive
C/C(N)=C(/C#N)C(=O)CSc1nc2ccc(C)cc2[nH]1	PRMT1 inh 26.3 | PRMT1 inh conf inactive
COc1cccc(/C=C2\SC(=S)N(NC(=O)c3ccncc3)C2=O)c1	PRMT1 inh 36.5 | PRMT1 inh conf inactive
COc1cc(NS(=O)(=O)c2cc(NC(C)=O)ccc2OC)c(OC)cc1NC(=O)c1ccccc1	none
Nc1c(C(=O)Nc2ccc(Cl)c(Cl)c2)sc2nc(-c3cccnc3)ccc12	PRMT1 inh 26 | PRMT1 inh conf inactive
COC(=O)c1[nH]c2ccccc2c1NS(=O)(=O)c1ccc(F)c(C)c1	none
Cc1ccc(/C=C2\C(=O)NC(=O)N2C)o1	PRMT1 inh 36 | PRMT1 inh conf 37
c1cc2c(cc1-c1csc(NNC3=NCCCCC3)n1)OCCO2	PRMT1 inh 75 | PRMT1 inh conf 24
O=C1C2C3C=CC(C3=C3CCCCC3)C2C(=O)N1c1ccccc1 (stereo not given)	PRMT1 inh 43 | PRMT1 inh conf inactive
O=C(CNc1cccc2ccccc12)N/N=C/C=C/c1ccco1	none
NC(=O)c1sc2nc(N3CCOCC3)c3c(c2c1N)CCCC3	PRMT1 inh 26 | PRMT1 inh conf inactive
CC(C)Nc1ncnc2c1ncn2[C@H]1CN(Cc2cccs2)C[C@@H](CO)O1	none
CC(=O)c1c(N2CCN(C(=O)c3ccco3)CC2)nc(=S)n(-c2ccccc2)c1C	PRMT1 inh 36 | PRMT1 inh conf 39
O=c1oc2c(O)cccc2cc1-c1nc2ccccc2[nH]1	PRMT1 inh 59.5 | PRMT1 inh conf 49.8
C[n+]1cc2c3c(ccc2c2ccc4cc5c(cc4c21)OCO5)OCO3	PRMT1 inh 61 | PRMT1 inh conf 85
Fc1ccccc1COc1ccc(C(=S)N2CCCC2)cc1	none
COCC(C)n1c(C)cc(C(=O)CSc2ccc(NC(C)=O)cc2)c1C (stereo not given)	PRMT1 inh 38.8 | PRMT1 inh conf inactive
COc1ccc(NC(=O)/C=C/C(=O)O)c([N+](=O)[O-])c1	PRMT1 inh 42.6 | PRMT1 inh conf inactive
Cc1ccc(/C=C/C(=O)N2CCN(c3ncccn3)CC2)o1	PRMT1 inh 50.5 | PRMT1 inh conf 36.2
COP(=O)(O)C[C@@H]1CCc2cc(C)cc([C@H](CC(C)C)NC(=O)OCc3ccccc3)c2O1	none
Clc1ccc(-n2nnc(-c3nccs3)n2)cc1Cl	PRMT1 inh 38 | PRMT1 inh conf 24
CC1(C(=O)Nc2ccc3c(c2)OCCO3)CN(S(C)(=O)=O)CC(=O)N1CC(F)(F)F (stereo not given)	none
CC(C)Cc1cc(CN2CCCC(CO)(Cc3cccc(Cl)c3)C2)[nH]n1 (stereo not given)	none
O=C1NC(Cc2ccccc2)C(=O)N1Cc1ccccc1 (stereo not given)	none
Cc1cnc(NS(=O)(=O)c2ccc(N)cc2)nc1-c1ccccc1O	none
COc1ccc(CCNC(=O)COC(=O)C2=NNC(=O)CC2)cc1	none
COc1ccccc1NC(=O)c1cc(=O)[nH]c2ccccc12	PRMT1 inh 25.2 | PRMT1 inh conf inactive
O=C(CC1SC(=O)NC1=O)Nc1ccc(Cl)cc1 (stereo not given)	PRMT1 inh 40.1 | PRMT1 inh conf 39.1
c1ccc(Nc2cccc3c(Nc4ccccc4)cccc23)cc1	none
Cc1ccc2nc(-c3ccc(NC(=O)CSc4nnc(-c5cc(C)[nH]n5)n4N)cc3)sc2c1	none
O=C(O)/C=C\C(=O)Nc1ccccc1C(=O)N1CCC(O)(c2ccc(Cl)cc2)CC1	PRMT1 inh 28.8 | PRMT1 inh conf inactive
COc1cc2cc(CN(Cc3ccc4c(c3)OCO4)C(=O)c3ccco3)c(=O)[nH]c2cc1OC	PRMT1 inh 45 | PRMT1 inh conf inactive
Cc1cc(Br)cn2c(Cc3ccsc3)c(-c3ccco3)nc12	PRMT1 inh 27.2 | PRMT1 inh conf inactive
Cc1cc(NC(=O)/C=C\C(=O)O)c([N+](=O)[O-])cc1C	PRMT1 inh 46.7 | PRMT1 inh conf inactive
Cc1cc(/C=C2\Sc3ccccc3N2C)cc(C)[n+]1CC1CCCO1 (stereo not given)	PRMT1 inh 100.3 | PRMT1 inh conf inactive
CCN(CC)C(=S)SCC(=O)Nc1ccc(S(N)(=O)=O)cc1	none
Cc1ccc(-c2nc3cnccn3c2Nc2ccc3c(c2)OCO3)o1	PRMT1 inh 25.9 | PRMT1 inh conf inactive
CC1CCc2c(ccc3ccccc23)C1=O (stereo not given)	none
CC(=NCCc1ccccc1)C1=C(O)CSC1=O	none
Cc1cccc(NC(=O)C2C3C=CC(O3)C2C(=O)O)c1C (stereo not given)	PRMT1 inh 32.5 | PRMT1 inh conf inactive
C[C@H]1CN(S(=O)C(C)(C)C)[C@@H](CCO)/C1=C\c1ccccc1 (stereo not given in full)	none
O=C1/C(=C\c2ccc(-c3ccccc3Cl)o2)SC(=S)N1CC1CCCO1 (stereo not given)	none
COc1cc(/C=C2/C(=O)NN(c3ccc(Cl)c(Cl)c3)C2=O)cc([N+](=O)[O-])c1O	PRMT1 inh 26 | PRMT1 inh conf inactive
CCOC(=O)C1=C(C)N=c2s/c(=C\c3cccc(OCC(=O)O)c3)c(=O)n2C1c1ccccc1 (stereo not given)	PRMT1 inh 32.4 | PRMT1 inh conf inactive
CC(=O)OCC1=C(C(=O)O)N2C(=O)C(NC(=O)Cn3nc(C(F)F)c(Cl)c3C)C2SC1 (stereo not given)	none
CC1CCN(S(=O)(=O)c2ccc(C(=O)N3CCCCC3C(=O)O)cc2)CC1 (stereo not given)	none
c1ccc2[nH]c(COCc3nc4ccccc4[nH]3)nc2c1	none
Cc1ccc(NC(=S)NC(=O)/C=C/c2ccco2)c(O)c1	PRMT1 inh 28 | PRMT1 inh conf inactive
